# From PubChem
# Dicer processing: human Dicer pre-microRNA cleavage inhibition. Q9UPY3. cat-ELCCA pre-miR-21 Dicer processing, chemiluminescence; active compounds read high. z-score at 25 µM. hit rate 6% among 47,000; in the data active = z-score above about 3, passing the limit was not always enough;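 note: plate controls were vehicle for no effect and no enzyme for full effect; higher signal means more uncleaved substrate so more Dicer inhibition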
# Target sequence (Q9UPY3 whole entry, looked up): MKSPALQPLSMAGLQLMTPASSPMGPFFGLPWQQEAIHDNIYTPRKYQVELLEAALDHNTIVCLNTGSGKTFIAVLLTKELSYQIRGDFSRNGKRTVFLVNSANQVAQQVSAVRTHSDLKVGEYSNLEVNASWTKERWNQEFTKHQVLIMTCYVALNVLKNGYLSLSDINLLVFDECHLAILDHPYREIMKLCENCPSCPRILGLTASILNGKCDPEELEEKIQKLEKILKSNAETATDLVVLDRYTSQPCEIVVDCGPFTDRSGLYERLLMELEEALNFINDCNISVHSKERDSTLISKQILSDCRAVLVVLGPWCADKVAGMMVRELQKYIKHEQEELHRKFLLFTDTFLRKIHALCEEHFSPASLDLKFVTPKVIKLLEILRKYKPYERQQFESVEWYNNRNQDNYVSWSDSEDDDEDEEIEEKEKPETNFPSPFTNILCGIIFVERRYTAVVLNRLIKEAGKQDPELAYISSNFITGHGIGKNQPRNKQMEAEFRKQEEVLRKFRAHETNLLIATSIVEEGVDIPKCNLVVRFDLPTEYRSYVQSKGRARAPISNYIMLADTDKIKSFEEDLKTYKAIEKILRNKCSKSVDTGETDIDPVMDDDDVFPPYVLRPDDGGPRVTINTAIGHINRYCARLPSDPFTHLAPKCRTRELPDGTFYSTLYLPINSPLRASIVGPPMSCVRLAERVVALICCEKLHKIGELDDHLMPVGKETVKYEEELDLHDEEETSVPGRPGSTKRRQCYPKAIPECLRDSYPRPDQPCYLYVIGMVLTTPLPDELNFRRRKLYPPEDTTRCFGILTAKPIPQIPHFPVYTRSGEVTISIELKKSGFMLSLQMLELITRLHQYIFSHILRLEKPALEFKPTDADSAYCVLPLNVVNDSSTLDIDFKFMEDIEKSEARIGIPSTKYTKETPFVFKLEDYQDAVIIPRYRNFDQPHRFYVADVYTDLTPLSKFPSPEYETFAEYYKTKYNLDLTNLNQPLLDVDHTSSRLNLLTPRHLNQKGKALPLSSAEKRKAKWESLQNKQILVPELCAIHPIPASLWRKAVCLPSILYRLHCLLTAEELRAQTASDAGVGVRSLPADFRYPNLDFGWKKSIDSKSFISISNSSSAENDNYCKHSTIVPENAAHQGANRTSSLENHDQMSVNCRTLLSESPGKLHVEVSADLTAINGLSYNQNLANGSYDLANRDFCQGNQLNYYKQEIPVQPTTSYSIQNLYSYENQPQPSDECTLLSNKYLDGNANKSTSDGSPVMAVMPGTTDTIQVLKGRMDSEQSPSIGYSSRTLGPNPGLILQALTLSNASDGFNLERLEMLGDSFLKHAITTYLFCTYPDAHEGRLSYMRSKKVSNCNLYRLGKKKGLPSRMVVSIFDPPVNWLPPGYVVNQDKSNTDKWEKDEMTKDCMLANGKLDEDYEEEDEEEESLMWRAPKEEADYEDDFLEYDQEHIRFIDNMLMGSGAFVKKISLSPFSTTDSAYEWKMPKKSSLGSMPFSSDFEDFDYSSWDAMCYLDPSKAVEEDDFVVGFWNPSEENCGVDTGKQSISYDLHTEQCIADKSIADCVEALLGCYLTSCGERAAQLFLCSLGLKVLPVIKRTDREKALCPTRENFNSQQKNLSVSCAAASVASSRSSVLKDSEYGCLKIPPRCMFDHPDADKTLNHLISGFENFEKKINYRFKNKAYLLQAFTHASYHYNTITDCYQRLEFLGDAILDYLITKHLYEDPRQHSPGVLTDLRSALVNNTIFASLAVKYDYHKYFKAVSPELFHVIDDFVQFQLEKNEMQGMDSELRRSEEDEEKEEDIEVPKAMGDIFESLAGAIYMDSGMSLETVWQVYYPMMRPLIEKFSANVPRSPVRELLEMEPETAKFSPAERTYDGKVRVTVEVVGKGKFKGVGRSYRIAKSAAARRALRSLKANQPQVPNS
# Numbers without * were called inactive. Only a selection was taken, and hits are over-represented in it overall.
SMILES,Dicer processing
COc1ccc(/C=N/NC(=S)NN)cc1,-7.3
O=C(O)CCCNS(=O)(=O)c1ccc(Cl)cc1,1.2
N#CC(C1CC=CCC1)N1CCOCC1 (centres undefined),-1
COc1ccc(/C(O)=C2\C(=O)C(=O)N(Cc3cccnc3)C2c2cccc(Oc3ccccc3)c2)cc1 (centres undefined),1.4
CCOC(=O)c1cccc(C(=O)Oc2ccccc2)n1,6.2*
Cc1nnc2c(N3CCOCC3)nc3ccccc3n12,-0.14
Cc1[nH][nH]c(=O)c1C(c1ccccc1OCc1ccccc1)c1c(C)[nH][nH]c1=O,-6.4
CC(c1ccccc1)N1CNc2c(c(=O)n(C)c(=O)n2C)C1 (centres undefined),0.51
Cc1cc(Oc2nc3c(c(=O)n(Cc4ccccc4)c(=O)n3C)n2C)ccc1Cl,-1.7
ONC=Nc1cc(Cl)c(-n2cccc2)cc1Cl,-0.78
O=C(CC1(O)C(=O)Nc2ccc(Br)cc21)c1cccnc1 (centres undefined),-2.1
Cc1ccc(C2C3=C(NCCN=C3c3ccccc3)C(=O)N2c2ccccc2)cc1 (centres undefined),0.78
CC(C)(C)NC(=O)NCCc1ccccc1,0.18
C/C(=N\Nc1c(C)cccc1Cl)c1ccc(Oc2ncc([N+](=O)[O-])s2)cc1,0.73
Nc1ncnc2c1ncn2CCN1CCCCC1,-1.7
CC(C)COC(=O)C(C)Oc1ccc2c(=O)c(Oc3ccccc3Cl)coc2c1 (centres undefined),0.24
CCc1ccc(C(Nc2ccccn2)c2ccc3cccnc3c2O)cc1 (centres undefined),8.3
FC(F)(F)Oc1ccc(NC(=S)N2CCc3c([nH]c4ccccc34)C2C(F)(F)F)cc1 (centres undefined),1.1
Cc1nc(N2CCN(c3cccc(Cl)c3)CC2)nc2c1C(=O)CC(c1ccco1)C2 (centres undefined),3*
Nc1ccc(N2C(=O)c3ccccc3C2=O)c(Cl)c1,0.7
CCOC(=O)COc1ccc(Cl)cc1C(=O)OC,1
O=C(COC(=O)c1cc2ccccc2cc1OC(=O)c1ccc(Cl)cc1)c1ccc(Cl)cc1,1
O=C(Nc1ccccc1N1CCCCC1)C1=CCCCC1C(=O)O (centres undefined),-1.5
Cn1nc(-c2ccc(Sc3ccc(Cl)cc3)s2)cc1C(F)(F)F,-0.62
CCNc1nc2ccc(Cl)cc2nc1NCC,4.6*
SMILES,Dicer processing
CC(C)S(=O)(=O)c1csc(C(=O)NNS(=O)(=O)c2ccc(F)cc2F)c1-n1cccc1,-0.64
CN(C)c1ccc(CNc2nc3ccccc3n2CCN2CCCCC2)cc1,2.2
CN1C(=O)C2ON(c3ccccc3)C(c3cccs3)C2C1=O (centres undefined),-1.2
O=C(NC(=S)Nc1ccccc1NC(=S)NC(=O)c1ccccc1)c1ccccc1,-2.6
COc1ccc(-c2cc(=S)sc(N)c2C#N)cc1OC,-2.7
Cc1cccc(NC(c2cccnc2)c2ccc3cccnc3c2O)n1 (centres undefined),3.5*
CSCC[C@H](NC(=O)OC(C)(C)C)C(=O)OCc1ccc(CC(=O)O)cc1,3*
CC12CN3CC(C)(CN(C1)C3c1ccc(O)cc1O)C2=O (centres undefined),-2.8
COc1ccccc1CNS(=O)(=O)c1ccc2c(c1)OCCO2,-0.11
COc1ccc(C(=O)c2ccccc2)c(O)c1,1.1
C#Cc1cccc(NC(=S)NNC(=S)Nc2cccc(C#C)c2)c1,8.9*
CCCN(CCC)S(=O)(=O)c1ccc(C(=O)N/N=C/C=C/c2ccccc2)cc1,0.9
COc1ccc(N2C(=O)CCC2=O)cc1,-0.74
COC(=O)c1sc(-c2ccc(Cl)cc2)cc1NC(=O)c1cc(C)nn1C,-0.98
C=CCn1c(Sc2ncnc3sc4c(c23)CCCC4)nnc1-c1ccccc1,-1.4
CCOC(=O)c1nc(SCC(=O)Nc2cc(Cl)cc(Cl)c2)[nH]c1C,0.95
CCCCCn1c(NCCO)nc2c1c(=O)[nH]c(=O)n2C,3.6*
COc1ccc(-c2cn3cc(Cl)ccc3n2)cc1F,1
Cn1c(-c2ccccc2)cnc1NCc1cccc(Br)c1,4.4*
CC1CC(C)CN(c2ncc3c(n2)CC(c2ccc(Cl)cc2)CC3=O)C1 (centres undefined),1.9
CCOC(=O)c1oc2cc(O)c(CC)cc2c(=O)c1-c1ccc2c(c1)OCCO2,4.5*
C=CCSc1nc2c(c(=O)n1CC)C1(CCCC1)Cc1ccccc1-2,-0.82
Nc1ccc(N(c2ccccc2)c2ccc(N)cc2)cc1,-0.2
CCn1c2ccccc2c2nnc(SCC(=O)c3ccccc3)nc21,1.6
Cc1cc(Oc2nc3c(Cl)cc(Cl)cc3s2)c2cc(F)ccc2n1,-2.6
SMILES,Dicer processing
CCN(CC)C(=O)c1cc2sccc2s1,3.1*
CN(CCc1ccccn1)S(=O)(=O)c1ccc2c(c1)CCO2,1.3
Cc1nc(SCC(=O)c2ccccc2)c(C#N)c(C)c1C,4.4*
CSC1=NCCCN1C(=O)c1c(-c2ccccc2Cl)noc1C,-0.52
CN1CCN(C(=O)CCC(=O)O)CC1,-0.72
O=C(c1ccncc1)N1CCN(Cc2ccco2)CC1,1.2
Cc1ccc(-c2nc(NC(=O)COc3ccc(Cl)cc3Cl)sc2C)cc1Cl,2.1
O=C1NCCCCC1NS(=O)(=O)c1ccccc1 (centres undefined),1.8
O=C1CCN(C(=O)c2ccc(Cl)cc2Cl)c2ccccc2N1,0.96
CCN1C(=O)C2(/C(=C(/O)c3ccc(C)cc3)C(=O)C(=O)N2CCCOC)c2ccccc21 (centres undefined),3.3*
Cc1ccc(S(=O)(=O)NCC2OCCc3ccccc32)cc1 (centres undefined),8.7
Oc1ccccc1C=Nc1n[nH]c2ccccc12,3.5*
COc1ccccc1Nc1nc(Nc2ccccc2OC)nc(N2CCOCC2)n1,0.22
O=c1c2ccccc2nc2n1CCS2,0.2
O=C(O)/C=C/c1ccc(O)c(O)c1,0.75
O=C(Oc1ccccc1)OC1CCS(=O)(=O)C1 (centres undefined),4*
COC(=O)c1c(NC(=O)C2COc3ccccc3O2)sc2c1CCCC2 (centres undefined),0.53
COc1ccc(C2C(C#N)=C3N=C(N)c4ccccc4N3C3=C2C(=O)CCC3)cc1 (centres undefined),1.5
Nc1nonc1C(=O)NCCNC(=O)c1cccc(Br)c1,5.2*
CCOC(=O)c1c(C)oc2ccc(OC(=O)N3CCOCC3)cc12,1.5
O=C(Nc1ccc(Cl)cc1[N+](=O)[O-])c1ccccc1[N+](=O)[O-],-1.4
Cc1cccc(C(c2c[nH]c3ccccc23)c2c[nH]c3ccccc23)c1O,1.2
N#CCCn1nc(-c2ccc(F)cc2)ccc1=O,-2.4
COc1ccc(Oc2coc3cc(OC(=O)c4ccc(Br)cc4)ccc3c2=O)cc1,5.4*
CCCc1cnc(N2CCN(S(=O)(=O)c3ccc(CNC(=O)c4ccccc4)s3)CC2)nc1,1.2
CCCN1C(=O)C(O)(CC(=O)c2ccccc2O)c2ccccc21 (centres undefined),-1.1
Cc1ccn2cc(-c3cccc(S(=O)(=O)N4CCOCC4)c3)nc2c1,-0.79
